The whole screen tested about 94,000 compounds, of which about 6,200 (6.6%) were called active. Entries that show only a call come without a potency. Another 31% or so got no clear call; they are omitted. Calls come from the whole dose curve; as a rule, active = well fitted inhibition curve with a large enough effect; inconclusive = small, poorly fitted or top-dose-only effect; inactive = flat fitted curve, though single readings scatter. Only a selection was taken, and actives are over-represented in it overall.

97 molecules from PubChem BioAssay AID1345083 (National Center for Advancing Translational Sciences (NCATS), 2018) can be followed below.
Potency is the fitted concentration of half-maximal effect.

This experiment in a line: Cytotoxic Profiling in HEK 293 Cell Line of Diverse Libraries Using Quantitative High-Throughput Screening. Note: nearly all actives have a fitted effect of over 60% in size. Conditions: HEK 293 viability, ATP luminescence (CellTiter-Glo), 48-72 h; series mostly up to 115 µM. The method in brief:
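Read-out: CellTiter-Glo ATP luminescence. Cells: HEK 293, 250 cells/well. Exposure: 48 or 72 hr, 37 degree Celsius.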
For orientation: In ATP-based viability assays light output follows the ATP content of the culture.
On to `Cn1cc(CN2CCN(Cc3ccccc3)CC2)ccc1=O`, for which the Potency result is “inactive”. With `Cc1nsc(NC(=O)N2CCC(C(=O)N3CCCC3)CC2)n1`, the Potency result was “inactive”. Consider `Cc1onc(-c2cnn(C)c2NCc2ccc(C#N)cc2)c1C(=O)N1CCN(C)CC1`, for which the Potency entry was “inactive”.

As for `Cc1ccc(C2Cn3nnc(C(=O)N4CCN(C(=O)COc5cccc(C)c5)CC4)c3CO2)cc1` (configuration not stated), the Potency entry was “inactive”. As for `COc1ccccc1C(=O)N1CCC2(C1)C(=NC1CCCC1)NC(=O)N2c1cccnc1` (configuration not stated), the entry is “inactive”; as for `CC(C)Nc1ncc(C(=O)NC2CCCN(CCc3ccccc3)C2)cn1` (configuration not stated), “inactive”; as for `O=C(NC1CCN(c2cc(C(F)(F)F)ncn2)CC1)c1ccc(F)cc1`, “inactive”. For `CN1C(=O)c2cccn2CC1C(=O)Nc1ccc(F)cc1F` (configuration not stated), the Potency entry is “inactive”. As for `Cc1ncccc1C(=O)N1CCC2(CC1)CC(CO)N(C(=O)c1ccccc1)C2` (configuration not stated), the entry is “inactive”; as for `O=C(NCCCn1cccn1)C1CCCCc2nnc(-c3ccccc3)n21` (configuration not stated), “inactive”; as for `O=C(Nc1ccccc1)N1CCN2C(=O)N(Cc3ccc(F)cc3)C[C@H]2C1`, “inactive”. As for `COc1ccccc1CN1C(=O)COC[C@@H]1[C@H](O)c1ccc(NC(=O)c2ccc(C#N)cc2)cc1`, the figure is 39.8 µM (active); as for `CCCc1nc(NCC(c2ccccn2)N2CCOCC2)c2cnn(C)c2n1` (configuration not stated), “inactive”. In the case of `O=C1Nc2ccc(-c3ccccc3)cc2C(=O)N2C[C@H](O)C[C@@H]12`, the Potency entry is “inactive”. With `CC(=O)N1CCC(N2CCOC[C@H]2c2ncc(-c3ccc(Cl)s3)[nH]2)CC1`, the Potency result was “inactive”. For `COc1ccc(Nc2cc3c(nc2-c2ccccc2)nc(C(=O)NCCN(C)C)n3C)cn1` the value was “inactive”; for `Cc1ncsc1CCC(=O)N[C@@H]1COCC[C@@H]1Oc1cccc(F)c1`, “inactive”; for `O=C1NC2(CCN(C(=O)c3ccccc3)C2)COc2ccccc21` (configuration not stated), 100 µM (active). For `O=C(Nc1ccc(Cl)cc1)N[C@H]1CO[C@H]2[C@@H]1OC[C@H]2O` the value was “inactive”; for `Cc1ccc(-n2nc(C(=O)N3CC[C@](C)(O)C(C)(C)C3)c(O)cc2=O)cc1`, “inactive”. As for `O=S(=O)(Cc1ccccc1)N1CCCC(Cc2nncn2CC2CC2)C1` (configuration not stated), the entry is “inactive”. Regarding `N#Cc1ccc(CN2C[C@@H]3C[C@H]2C(=O)Nc2ccccc2O3)cc1`, the Potency entry is “inactive”. With `O=C(NC1CCCCC1)[C@@H]1C[C@@H](O)CN1C1CCN(C(=O)c2ccncc2)CC1`, the Potency result is “inactive”. For `COC(=O)[C@H](CC1CCCCC1)NC(=O)[C@@H]1CN(C(=O)c2ccc(N(C)C)cc2)CCN1C(C)=O` the value was “inactive”. As for `CCc1nc(-c2c3n(c(=O)n(CC(=O)NC4CCCCC4)c2=O)CCCC3)no1`, the entry is “inactive”; as for `Cc1cccc(NC(=O)N2CC(Oc3ccc(-c4nc(C)no4)cc3)C2)c1`, “inactive”. As for `Cc1noc([C@@H]2CC(F)(F)CN2C(=O)c2cc(C)on2)n1`, the entry is “inactive”; as for `O=C(NCc1ccc(F)c(F)c1)C1CCCN(Cc2cccc(-c3cccs3)c2)C1` (configuration not stated), 5.62 µM (active). Consider `CC(C)c1ccc(S(=O)(=O)N(C)CC2CCOC2)cc1` (configuration not stated), for which the Potency entry was “inactive”. With `O=C(O)CC1(CC(=O)N2CCN3C(=O)c4cc(-c5ccsc5)ccc4NC(=O)[C@H]3C2)CCCC1`, the Potency result was “inactive”.

`CC(=O)N1CCC(c2nnc3n2C(C(=O)NCCCc2ccccc2)CC3)CC1` (configuration not stated): the Potency result is “inactive”. For `COc1ccc(CNC(=O)C[C@@H]2CCNC[C@@H]2Cc2cc(-c3ccc(C(C)(C)C)cc3)on2)cc1OC` the value was 25.1 µM (active); for `CC(C)c1noc(-c2cn(C3CCN(C(=O)c4ccc(N(C)C)cc4)C3)nn2)n1` (configuration not stated), 31.6 µM (active). As for `COc1ccc(-c2ccccc2CN)cc1`, the entry is “inactive”. For `CNC(=O)[C@@H]1C[C@@H](n2cc(CN(C)C(=O)Nc3ccc(C)c(C)c3)nn2)CN1`, the Potency entry is “inactive”. For `COc1ccc(OC)c(NC(=O)c2cc3n(n2)CC(c2ccc(Cl)cc2)OC3)c1` (configuration not stated) the value was “inactive”. For `COc1ccc(CN2C[C@H]3CN(Cc4ccc(NC(C)=O)cc4)CCN3C2=O)cc1` the value was 89.1 µM (active); for `CCCc1noc(-c2ccn3c(CNC(=O)c4ccc(N(C)C)cc4)nnc3c2)n1`, “inactive”. Regarding `COc1ccccc1N1CCN(C(=O)C2CCCN(C(=O)c3ccccc3)CCC(=O)NCC2)CC1` (configuration not stated), the Potency result was “inactive”.

As to `COc1ccc(-c2ccc(C(=O)N3CCN(C(=O)c4ccccc4OC)CC3)cc2)nn1`, the Potency entry is “inactive”. For `COc1ccccc1C(=O)N1CCCN(c2ccc3nnc(C)n3n2)CC1` the value was “inactive”; for `O=C(NC1CCCN(c2cc(-c3ccc(Cl)cc3)[nH]n2)C1)c1ccccc1F` (configuration not stated), 44.7 µM (active). For `CCc1cc(=O)n(CC(=O)Nc2cc(OC)cc(OC)c2)c(N2CCOCC2)n1` the value was “inactive”. On to `COc1ccccc1Nc1ccnc(N2CCN(C(=O)c3ccc(C(F)(F)F)cc3)CC2)n1`, for which the Potency is 39.8 µM (active). `O=C(c1cccnc1)N1CCC(c2nnc(Cn3cccn3)n2C2CC2)CC1`: the Potency result was “inactive”. As for `O=C(NCc1ccc(F)c(F)c1)c1ccc2nnc(-c3cccnc3)n2c1`, the entry is “inactive”; as for `O=C(c1ccc(F)cc1F)N1CCN(c2cc(-c3ccc(Cl)cc3)[nH]n2)CC1`, 39.8 µM (active); as for `CC(C)S(=O)(=O)N1CCC(OCc2noc(C3CCCO3)n2)CC1` (configuration not stated), “inactive”. For `COC(=O)N1CCN2C[C@@H](C(N)=O)[C@H](c3ccccc3)[C@H]2C1` the value was “inactive”; for `CN1CCCCCCN(S(=O)(=O)N(C)C)CCC1=O`, “inactive”. Consider `O=C(N1CCN(c2cc(-c3ccc(Cl)cc3)[nH]n2)CC1)C1(c2ccccc2)CC1`, for which the Potency is 44.7 µM (active). Turning to `O=C1CN(C(=O)c2ccc(-n3cccn3)cc2)CC(OCc2ccccc2)CN1Cc1cccnc1` (configuration not stated), the Potency result is “inactive”. As for `Cc1cc(=O)n(CC(=O)Nc2cccc(Cl)c2C)c(N2CCc3ccccc3C2)n1`, the entry is “inactive”.

As for `COC[C@@H]1CN(C(=O)c2ccc3ncccc3c2)C[C@H]1c1nc(C)no1`, the Potency result was “inactive”.

Regarding `O=C1NCc2ccccc2CC12CCCCN2Cc1cccc(F)c1F` (configuration not stated), the Potency is 50.1 µM (active). Regarding `F[C@@H]1CN(C2CCC2)C[C@@H]1OCc1nc2ncccc2[nH]1`, the Potency result was “inactive”. Consider `COc1ccc(-c2ccc3ncn(Cc4ccccc4)c(=O)c3n2)cc1OC`, for which the Potency result is “inactive”.

`Cc1cn2nc(C(=O)NCc3cccs3)cc2c(N2CCCC2)n1`: the Potency entry was “inactive”. As for `CCN(CC)CC(=O)N1CCC(Oc2ccccc2C)(C(=O)O)CC1`, the entry is “inactive”; as for `CCOC(=O)N1CCC(N2CCN(Cc3ccccc3F)C(CCO)C2)CC1` (configuration not stated), “inactive”. As for `Cc1cccc(N2Cc3c(NCCCOC(C)C)ncnc3N(C)CC2=O)c1`, the Potency entry is “inactive”. For `O=C(Nc1cccc(-n2cccn2)c1)C1CCCN(C2CCN(Cc3ccco3)CC2)C1` (configuration not stated) the value was “inactive”; for `COc1cccc(Nc2n[nH]c(C(O)c3cccc(C(F)(F)F)c3)n2)c1` (configuration not stated), 79.4 µM (active); for `CCC(CC)N1CCN(C(=O)c2ccc3c(c2)N(S(C)(=O)=O)CC3)CC1`, “inactive”. As for `CN1CCN([C@@H]2[C@H](O)[C@H](CO)O[C@@H]2CNS(=O)(=O)c2ccccc2)CC1`, the entry is “inactive”; as for `NC(=O)[C@H](Cc1cccs1)NC(=O)[C@@H]1C[C@@H](NC(=O)c2cnccn2)CCN1C(=O)COCC(=O)O`, “inactive”.

Regarding `c1ccc(-n2cnnc2CC2CCN(Cc3ccc(-c4ccn[nH]4)o3)CC2)cc1`, the Potency result is “inactive”. As for `O=c1[nH]c(-c2ccncc2)nc2c1CCN(S(=O)(=O)N1CCCC1)C2`, the entry is “inactive”; as for `COc1ccc(NC(=O)c2ccc3c(c2)N(S(C)(=O)=O)CC3)cc1OC`, “inactive”. For `CC(C)(C)c1csc(NC(=O)c2ccc3c(c2)OCCN(C2CCC2)C3)n1` the value was 50.1 µM (active). For `CN(C)C(=O)C1CN(C(=O)c2ccccc2Cl)CC12CCOCC2` (configuration not stated) the value was “inactive”; for `O=C(NC1CCCC1)NC1CC(c2nnc(CO)n2C2CC2)C1` (configuration not stated), “inactive”. `Cc1ccc(S(=O)(=O)N(C)Cc2ccccc2C(F)(F)F)cc1`: the Potency is 70.8 µM (active). For `Cc1nccnc1N1CCC(c2nnc(CN3CCCC3)n2C)CC1` the value was “inactive”.

Regarding `O=C(NC1CC1)[C@@H]1C[C@H](Oc2ccccc2)CN1C(=O)CN1CCCCCC1`, the Potency entry was “inactive”. On to `CCN(CC)C(=O)C(NC(=O)c1ccc(OC)cc1)C1CCN(C(=O)c2ccc(F)cc2)CC1` (configuration not stated), for which the Potency result is “inactive”. Turning to `Cc1ccc(C(=O)N2CCC(c3nn(-c4ccccc4)c(=O)[nH]3)CC2)cc1`, the Potency entry was “inactive”. For `COc1ccc(C(=O)N2CCc3n[nH]c(=O)n3CC2)cc1F` the value was “inactive”. Take `c1cncc(CN2CC(Oc3ccc4c(c3)OCO4)C2)c1`: the Potency entry is “inactive”. For `Cn1nccc1C(=O)NC1CCCN(c2cc(N3CCCC3)ncn2)C1` (configuration not stated) the value was “inactive”; for `CN(C)[C@@H]1[C@@H](NC(=O)CCn2cnc3ccccc3c2=O)[C@H]2CCO[C@H]21`, “inactive”; for `CC(=O)N1CCCN(C(=O)C2CCCCN2Cc2ccc(-c3ccsc3)cc2)CC1` (configuration not stated), “inactive”. As for `O=C(NCc1ccccn1)C1CCN(C(=O)c2ccc(-c3cccs3)cc2)CC1`, the Potency entry was “inactive”. For `CCc1cccc(NC(=O)Cn2c(=O)c(-c3noc(CC)n3)c3n(c2=O)CCCC3)c1` the value was “inactive”; for `CC(C)n1c(C2CCN(C(=O)Cc3cccc(F)c3)CC2)nn(C)c1=O`, “inactive”. Turning to `O=C(Cc1cccc(Cl)c1)N1CCC2(CC1)CN[S+](=O)([O-])c1cccnc1O2`, the Potency entry is “inactive”. Regarding `Cc1cc(C[C@@H]2COC[C@@H]2NC(=O)CCCc2nc(-c3ccco3)no2)on1`, the Potency entry is “inactive”. In the case of `Cc1noc(-c2ccc(OC3CN(C(=O)C4CCOC4)C3)cc2)n1` (configuration not stated), the Potency result is “inactive”. Take `COC1C(=O)N(c2cccc(F)c2)C12CCN(C(=O)C1(c3ccccc3)CC1)CC2` (configuration not stated): the Potency was 44.7 µM (active). As for `CC1CCN(c2ccc(CNC(=O)CN3CCCc4nc(C5CC5)ncc4C3=O)cc2)CC1`, the Potency result was “inactive”. For `CCCCc1cc(C[C@H]2CNCC[C@H]2CC(=O)N(CC)CC)no1` the value was “inactive”; for `Cc1ccc(Cl)cc1NC(=O)CN1C(=O)NC(c2ccc(Cl)cc2)C2=C1COC2=O` (configuration not stated), 12.6 µM (active). For the molecule `Cc1cnc(CCNC(=O)c2cn(C)cn2)n1C1CC1`, the Potency entry is “inactive”. On to `CC1=C[C@@H](CNC(C)C)[C@H](C(C)C)C[C@H]1Cc1nnc(-c2ccc(C)cc2)o1`, for which the Potency is 70.8 µM (active).

As to `Cc1cc(C)n(CCC(=O)N[C@@H]2CN(S(C)(=O)=O)C[C@H]2CN(C)C)n1`, the Potency result was “inactive”. As to `COC(=O)[C@H](Cc1ccc(OC)cc1)NC(=O)[C@H]1CN(S(=O)(=O)c2ccccc2)CCN1C(C)=O`, the Potency entry was “inactive”. For `CCN(CC)C1CCOC2(CCN(C(=O)c3ccncc3)CC2)C1` (configuration not stated) the value was “inactive”.
